Compound activity from PubChem.
PI4K2A block: PI4K2A (human) kinase inhibition; Q9BTU6; purified PI4K2A, ADP-Glo luminescence, 1 h; active compounds read low; activity change, negative = inhibition, % at 76.9 µM; 420,000 tested, 0.13% active; in the data active = activity change below about -50%; inconclusive = mostly about -30% to -49%;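 also: -100% = wells without enzyme as full effect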
Target sequence (Q9BTU6 whole entry, looked up): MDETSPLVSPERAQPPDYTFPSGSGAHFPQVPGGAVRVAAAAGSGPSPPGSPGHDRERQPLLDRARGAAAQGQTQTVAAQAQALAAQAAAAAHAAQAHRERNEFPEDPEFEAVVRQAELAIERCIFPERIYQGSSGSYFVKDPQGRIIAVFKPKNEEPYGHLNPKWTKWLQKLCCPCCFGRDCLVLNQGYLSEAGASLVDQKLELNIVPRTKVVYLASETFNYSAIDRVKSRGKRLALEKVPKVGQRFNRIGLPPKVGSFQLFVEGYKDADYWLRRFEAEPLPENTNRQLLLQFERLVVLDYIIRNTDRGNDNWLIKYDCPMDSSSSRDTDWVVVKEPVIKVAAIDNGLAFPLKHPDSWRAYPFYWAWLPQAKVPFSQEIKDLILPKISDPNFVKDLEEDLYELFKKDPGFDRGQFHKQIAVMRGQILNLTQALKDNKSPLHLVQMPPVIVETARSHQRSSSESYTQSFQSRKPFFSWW
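Compounds are screened against recombinant PI4K2A using PI as substrate and ATP, the latter dispensed at 300 microM. Reactions run one hour at ambient temperature before ADP-Glo detection; full inhibition defined by wells lacking enzyme.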
KB-V1 cytotox: kills drug-selected multidrug resistant KB-V1 cells. Potency, µM (titrated, usually from 46.1 µM), usual class: cytotoxic. KB-V1 MDR cells viability, CellTiter-Glo, 72 h. 400,000 tested, 3.4% active. AID 1347076; also: potency is read from the fitted curve at half-maximal effect; nearly all actives have a fitted effect of over 60% in size
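Potencies derive from concentration-effect curves fitted to normalized luminescence (CellTiter-Glo) of KB-V1 cells treated for 72 h at 37 degrees C in phenol-red-free DMEM containing 10% FBS.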
KB-3-1 cytotox: kills parental KB-3-1 adenocarcinoma cells | KB-3-1 viability, CellTiter-Glo ATP luminescence, 72 h | Potency, µM (doses to about 46.1 µM), most hits filed as cytotoxic | 400,000 tested, 1.4% active | AID 1347075; also: potency is read from the fitted curve at half-maximal effect; nearly all actives have a fitted effect of over 60% in size
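Using CellTiter-Glo luminescence, growth of non-resistant KB-3-1 adenocarcinoma cells is assessed 72 h after pin-tool compound addition at 37 °C. Normalized responses across the concentration series yield fitted curves.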
A549 tox: A549 cytotoxicity, counter-screen for Nrf2 inhibitors | A549 ARE-Fluc cells, CellTiter-Fluor viability, 18-24 h | Potency, µM (highest dose often 46 µM), for the others: at the highest dose activity change, negative = cytotoxicity, usual class: inhibitors | 390,000 tested, 0.16% active | AID 504648; also: potency is read from the fitted curve at half-maximal effect
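Cytotoxicity counterscreen: CellTiter-Fluor fluorescence was measured in A549 ARE_Fluc cells after 18-24 h of compound exposure in a concentration series. The subsequent BugLite luminescent read reports ARE-luciferase activity.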
Nrf2 block: Nrf2 pathway inhibition. Potency, µM (series often up to 46 µM), for inactives: at the highest dose activity change, negative = inhibition, hits mostly inhibitors. 360,000 tested, 2.1% active. AID 504444. A549 ARE-Fluc reporter, luciferase luminescence, 18-24 h; also: potency is read from the fitted curve at half-maximal effect; nearly all actives have a fitted effect of over 60% in size
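A549 ARE_Fluc cells, 5000/well, 5% FBS OPTI-MEM; compounds in dose-response, 18-24 h at 37 °C/5% CO2; CellTiter-Fluor viability read (Ex 405/Em 525), then BugLite luciferase luminescence = Nrf2 activity.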
Giardia kill: kills Giardia lamblia. Giardia lamblia trophozoite viability. activity change, % at 7.66 µM, hits read low. 340,000 tested, 0.15% active. AID 540267; in the data active = activity change below about -80%; inconclusive = between about -30% and that limit;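 also: parasites exposed to compound for two days anaerobically before the ATP read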
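Luminescent ATP signal served as the viability read-out, measured 15-30 min after adding ATP detection reagent to trophozoites that had been incubated with compounds for 48 hrs at 37 deg C anaerobically at 100 cells/well.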
The depositor's hits bear a star. Rows were chosen to be rich in hits. Some 5.7% of all compounds tested hit in one or more screens of this group. Unless noted, calls follow the shape of the dose curve; as a rule, active = well fitted curve in the direction sought with a large enough effect; inconclusive = small, poorly fitted or top-dose-only effect, or another doubt; inactive = no such curve, though single readings can be large; an effect the other way counts as inactive or inconclusive. Unless noted, % is scaled to controls: 0 for no effect and ±100 for the full control effect.

`COc1ccc(CN2C(=O)CCC2(C)C(=O)NCc2cccnc2)c(OC)c1` (stereo not given) gave PI4K2A block 1.9, KB-V1 cytotox inactive, KB-3-1 cytotox inactive, A549 tox -1.9%, Nrf2 block 12.5% and Giardia kill 10.1.
For O=C1CCC2(CCC(c3ccccc3)CC2)N1CCCO (stereo not given) the results were PI4K2A block -1.2.
CCOC(=O)C1CCN(C(=O)c2sc3nc(-c4ccc(F)cc4)cn3c2C)CC1 was read as PI4K2A block -0.7, KB-V1 cytotox 23.1µM*, KB-3-1 cytotox inactive, A549 tox 9.0%, Nrf2 block -5.4% and Giardia kill 2.3.
Screening Cc1c(C(=O)NCc2ccc(F)cc2)sc(=O)n1Cc1ccc(C(=O)c2ccccc2)cc1 returned PI4K2A block 3.4, KB-V1 cytotox 10.3µM* and KB-3-1 cytotox inconclusive.
`CCOC(=O)C1=C(C)N=c2s/c(=C/c3ccccc3)c(=O)n2C1c1ccc(OC)c(OC)c1` (stereo not given) gave PI4K2A block -1.9, KB-V1 cytotox inconclusive, KB-3-1 cytotox inactive, A549 tox -4.6%, Nrf2 block 25.6% and Giardia kill 7.3.
Screening Oc1ccc(CN2CCC(Cc3ccccc3)CC2)c2cccnc12 returned PI4K2A block -1.6, KB-V1 cytotox inconclusive, KB-3-1 cytotox 23.1µM*, A549 tox -16.6%, Nrf2 block inconclusive and Giardia kill 19.7.
`COc1ccc(OC)c(N(CC(=O)N2CCN(c3cc(Cl)ccc3C)CC2)S(C)(=O)=O)c1` gave PI4K2A block 4.6, KB-V1 cytotox 23.1µM*, KB-3-1 cytotox inactive, A549 tox inconclusive, Nrf2 block inconclusive and Giardia kill 13.1.
Screening Brc1ccc(C2C=Cc3ccccc32)cc1 (stereo not given) returned KB-V1 cytotox inactive and KB-3-1 cytotox inconclusive.
`COc1cc(NC(=O)CSc2nc(C)cc(=O)[nH]2)cc(OC)c1` gave PI4K2A block -0.5.
`NC(=O)CSc1nc2scc(-c3ccco3)c2c(=O)n1-c1ccccc1` gave PI4K2A block inconclusive, KB-V1 cytotox inactive, KB-3-1 cytotox inactive, A549 tox -0.8%, Nrf2 block inconclusive and Giardia kill 10.1.
`COc1ccc(-c2cc(=Nc3c(C)n(C)n(-c4ccccc4)c3=O)c3ccccc3o2)cc1` gave PI4K2A block -1.0, KB-V1 cytotox inconclusive, KB-3-1 cytotox inactive, A549 tox -4.7%, Nrf2 block inconclusive and Giardia kill -11.0.
Screening CCOC(=O)CSc1nc2c(sc(=S)n2-c2ccccc2OC)c(=O)n1-c1ccccc1OC returned PI4K2A block 4.5, KB-V1 cytotox inactive, KB-3-1 cytotox inactive, A549 tox -8.4%, Nrf2 block -14.5% and Giardia kill -2.9.
O=C1CCCN1c1ccc(S(=O)(=O)N2CCN(c3ccccc3)CC2)cc1 was read as PI4K2A block 4.0, KB-V1 cytotox inactive, KB-3-1 cytotox inactive, A549 tox -0.9%, Nrf2 block 4.2% and Giardia kill -19.4.
For CCN(C(=O)C1CCN(c2nc(-c3ccc(OC)cc3)no2)CC1)c1ccc(OC)cc1 the results were PI4K2A block -2.7, KB-V1 cytotox inactive, KB-3-1 cytotox inconclusive, A549 tox -9.2%, Nrf2 block 13µM* and Giardia kill 13.5.
`CCC(CC)c1nnc(NC(=O)c2cccc(S(=O)(=O)N3CCc4ccccc43)c2)s1` gave PI4K2A block -0.4, KB-V1 cytotox 14.6µM*, KB-3-1 cytotox inactive, A549 tox -2.7%, Nrf2 block 20.6µM* and Giardia kill -0.7.
For CCc1nc(C)cn1S(=O)(=O)c1cc(F)ccc1OC the results were PI4K2A block 1.3, KB-V1 cytotox inactive, KB-3-1 cytotox inactive, A549 tox -0.3%, Nrf2 block 0.3% and Giardia kill 10.5.
`Cc1ccc2nc(SC(C)C(=O)Nc3cccc([N+](=O)[O-])c3)[nH]c2c1` (stereo not given) gave PI4K2A block 1.7, KB-V1 cytotox 4.11µM*, KB-3-1 cytotox inconclusive, A549 tox -14.9%, Nrf2 block 20.6µM* and Giardia kill -2.6.
O=C(NCCn1cc(SCc2ccccc2)c2ccccc21)c1c(F)cccc1F was read as PI4K2A block -1.2, KB-V1 cytotox inactive, KB-3-1 cytotox inactive, A549 tox -7.2%, Nrf2 block inconclusive and Giardia kill 16.8.
Screening CCOC(=O)c1c(NC(=O)c2ccccc2C)sc2c1CCCC2 returned PI4K2A block -0.2, A549 tox 17.9% and Nrf2 block inconclusive.
